Results on 25 compounds are retold here after PubChem BioAssay (NCATS).

The target in assay [1] is Cellular tumor antigen p53 (Homo sapiens) (UniProt P04637). The assay can be described thus: Primary qHTS for small molecule compounds that upregulate eGFP-tagged delta133p53alpha (in N-terminal) cells. (AID 2060322).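 For activation: series mostly up to about 56 µM; 0% = DMSO vehicle and 100% = reference activator.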 Note: nearly all actives have a fitted effect of over 75% in size. Note: potency is the fitted concentration of half-maximal effect. Particulars: NCI-H358 eGFP-delta133p53alpha fluorescence, 24 h; activation: hits give high values. The method, boiled down:
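NCI-H358 cells pre-induced 24 h with 10 ng/ml doxycycline to express N-terminal eGFP-delta133p53alpha, then dosed 24 h at 37C without doxycycline; fixed, Hoechst-stained, GFP intensity by laser scanning cytometry, normalized to DMSO (0%) and 57.5 uM 5-azacytidine (100%).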
For orientation: qHTS replaces the single test concentration by a dilution series.

Assay [2] concerns the target Aldehyde dehydrogenase, mitochondrial (Homo sapiens) (UniProt P05091). The assay can be described thus: qHTS for Inhibitors of the Aldehyde Dehydrogenase Family (ALDH2) Primary screen (AID 2061308).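 Note: plate controls were vehicle for no effect and reference inhibitor for full effect; nearly all actives have a fitted effect of over 55% in size.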
The target of assay [3] is Retinaldehyde dehydrogenase 3 (Homo sapiens) (UniProt P47895). The assay can be described thus: qHTS for Inhibitors of the Aldehyde Dehydrogenase Family (ALDH1A3) Primary screen (AID 2061315).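 Note: plate controls were DMSO vehicle for no effect and reference inhibitor for full effect.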

Values joined by “and” are separate entries in the source; they are usually repeats but may differ in a detail not shown here. Equal values may be shown once. Inconclusive results are not listed. A number with no mark means an inactive call. Active and inactive are the calls of the source. Calls come from the whole dose curve; as a rule, active = well fitted curve in the direction sought with a large enough effect; inconclusive = small, poorly fitted or top-dose-only effect, or another doubt; inactive = no such curve, though single readings can be large; an effect the other way counts as inactive or inconclusive.

Chain of Cellular tumor antigen p53 (Homo sapiens) (P04637 whole entry, looked up): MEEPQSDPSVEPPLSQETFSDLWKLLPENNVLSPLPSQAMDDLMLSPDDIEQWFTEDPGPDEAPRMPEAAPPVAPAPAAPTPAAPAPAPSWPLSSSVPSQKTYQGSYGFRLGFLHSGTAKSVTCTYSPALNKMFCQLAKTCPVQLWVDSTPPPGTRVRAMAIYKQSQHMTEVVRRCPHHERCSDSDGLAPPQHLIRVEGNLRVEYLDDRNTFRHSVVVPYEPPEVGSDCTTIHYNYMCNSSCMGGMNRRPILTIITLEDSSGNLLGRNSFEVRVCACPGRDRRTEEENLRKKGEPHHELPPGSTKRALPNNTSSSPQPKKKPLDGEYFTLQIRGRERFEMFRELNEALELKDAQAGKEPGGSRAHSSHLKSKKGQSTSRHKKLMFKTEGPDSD

As for `CC(C)S(=O)(=O)NC[C@@H]1CC(c2ccc(N3CCCC3)c(F)c2)=NO1`, the activation in assay [1] was 0.333%. In addition, the Potency entry in assay [2] and in assay [3] was “inactive” throughout.
On to `CC[C@]12CCCN3CCc4c(n(c5ccccc45)C(=O)C1)[C@@H]32`, for which the Potency in assay [1] was 13.8 µM (active) and 10.7 µM (active). Further, the Potency entry in assay [2] and in assay [3] was “inactive” in each case.
Regarding `C[C@@H]1CC[C@]2(C(=O)O)CC[C@]3(C)C(=CCC4[C@@]5(C)CC[C@H](O)[C@](C)(C(=O)O)C5CC[C@]43C)C2[C@]1(C)O` (stereo not given in full), in assay [1], the activation is 8.4%. For the same compound, the Potency result in assay [2] and in assay [3] was “inactive” in each case.
On to `CC(=O)OC1CC2(C)C(CCC(C)C23Cc2c(O)cc(CO)c(C=O)c2O3)C(C)(C)C1O` (stereo not given), for which the activation in assay [1] is 23.7%. Also, the Potency result in assay [2] and in assay [3] was “inactive” each time.
Turning to `C#C[C@]1(OC(C)=O)CC[C@H]2[C@@H]3CCC4=C[C@@H](OC(C)=O)CC[C@@H]4[C@H]3CC[C@@]21C`, in assay [1], the activation is 6.33%. The Potency result in assay [2] and in assay [3] was “inactive” throughout.
As for `O=C(O)Cc1nn(Cc2nc3cc(C(F)(F)F)ccc3s2)c(=O)c2nccnc12`, the activation in assay [1] was -6.33%. Moreover, the Potency entry in assay [2] and in assay [3] was “inactive” in each case.
For the compound `CC1=C(C(=O)OCc2ccccc2)C(c2ccc(-c3ccccc3)cc2)NC(=O)N1CCCCCC(=O)O` (stereo not given), in assay [1], the activation was 12.3%. Moreover, the Potency result in assay [2] and in assay [3] was “inactive” each time.
`C/C=C(\C)C(=O)OC1C(C)C2(O)C3C=C(C)C(=O)C3CC(CO)=CC2C2C(C)(C)C12OC(C)=O` (stereo not given): in assay [1], the activation was -19.8%. Also, the Potency entry in assay [2] and in assay [3] was “inactive” in each case.
In the case of `COc1ccc([C@H]2OC[C@H]3[C@@H]2CO[C@@H]3c2ccc(O[C@@H]3O[C@H](CO)C(O)[C@H](O)[C@H]3O)c(OC)c2)cc1OC` (stereo not given in full), the activation in assay [1] was -1.79%. Also, the Potency entry in assay [2] and in assay [3] was “inactive” each time.
For the compound `CC1(C)C[C@@H]2[C@H](C1)[C@@]1(C)C[C@]13C(O)OC[C@]3(O)[C@H]2O` (stereo not given in full), the activation in assay [1] is 6.25%. Besides, the Potency entry in assay [2] and in assay [3] was “inactive” each time.
For the compound `CC(C)(C)NC(=O)[C@H]1CC[C@H]2[C@@H]3CC[C@H]4NC(=O)CC[C@]4(C)[C@H]3CC[C@]12C`, the activation in assay [1] was 21.7%. The Potency entry in assay [2] and in assay [3] was “inactive” throughout.
As for `C/C=C/C=C/C=C/C(=O)OC1C=C2C(O)OC(=O)[C@]2(O)[C@@]2(C)CCCC(C)(C)[C@H]12` (stereo not given in full), the activation in assay [1] was -2.29%. In addition, the Potency result in assay [2] and in assay [3] was “inactive” in each case.
With `COC(=O)C1=CO[C@@H](O[C@@H]2O[C@H](CO[C@@H]3O[C@H](CO)[C@@H](O)[C@H](O)[C@H]3O)[C@@H](O)[C@H](O)[C@H]2O)[C@@H]2C(CO)=CC[C@H]12`, the activation in assay [1] was 8.4%. Further, the Potency result in assay [2] and in assay [3] was “inactive” each time.
On to `C=C1C(O)C(OC(=O)c2ccccc2)C2C(C)(C(=O)O)CCCC2(C)C1CC/C(C)=C\CO` (stereo not given), for which the activation in assay [1] is 11.5%. In addition, the Potency entry in assay [2] and in assay [3] was “inactive” in each case.
Turning to `CC(C)(O)c1ccc2c(c1)C(=O)CC1[C@](C)(CO)CCC[C@]21C` (stereo not given in full), the activation in assay [1] is 26.8%. Further, the Potency entry in assay [2] and in assay [3] was “inactive” throughout.
Regarding `CC(=O)O[C@@H]1[C@H](O[C@@H]2O[C@H](CO)[C@@H](O)[C@H](O)[C@H]2O)[C@@H](O[C@@H]2O[C@@H](C)[C@H](O)[C@@H](O[C@@H]3O[C@H](CO)[C@@H](O)[C@H](O)[C@H]3O)[C@H]2O)[C@H](OC(=O)[C@]23CCC(C)(C)C[C@H]2C2=CCC4[C@@]5(C)C[C@H](O)[C@H](O[C@@H]6O[C@H](C(=O)O)[C@@H](O)[C@H](O)[C@H]6O)[C@@](C)(C(=O)O)C5CC[C@@]4(C)[C@]2(C)CC3)O[C@@H]1C` (stereo not given in full), in assay [1], the activation was 2.29%. Further, the activity change, negative = inhibition is 6.2% [at 11.2 µM] in assay [2] and -6.53% [at 11.2 µM] in assay [3].
On to `CCOC(=O)Cn1cccc1-c1nc(-c2ccc(OC)cc2)c(-c2ccc(OC)cc2)s1`, for which the activation in assay [1] is 27.6%. In addition, the Potency entry in assay [2] and in assay [3] was “inactive” throughout.
Regarding `COc1ccc(-n2[nH]c3c(cnc4ccccc43)c2=O)cc1`, the activation in assay [1] was -9.55%. Besides, the Potency entry in assay [2] and in assay [3] was “inactive” in each case.
With `COc1ccc(CNCc2cccc3ccccc23)cc1`, the activation in assay [1] was -2.33%. The Potency result in assay [2] and in assay [3] was “inactive” in each case.
Regarding `COC(=O)CCc1cc2ccoc2c(OC)c1O[C@@H]1O[C@H](CO)[C@@H](O)[C@H](O)[C@H]1O`, the activation in assay [1] was -27.7%. Besides, the Potency entry in assay [2] and in assay [3] was “inactive” each time.
For the compound `C/C=C(\C)C(=O)OCC1OC(OC2OC(CO)C(O)C(O)C2O)C(O)C(O)C1O` (stereo not given), the activation in assay [1] is -16.8%. Also, the Potency entry in assay [2] and in assay [3] was “inactive” in each case.
`COC(O)(CC(C)C)C1Oc2cc(C)[nH]c(=O)c2O1` (stereo not given): the activation in assay [1] was -26.7%. Also, the Potency entry in assay [2] and in assay [3] was “inactive” in each case.
For `CCOC(=O)C1=Cc2ccc(C(F)(F)C(F)(F)F)cc2N=C(N)C1`, in assay [1], the activation is -1.79%. In addition, the Potency result in assay [2] and in assay [3] was “inactive” in each case.
For the compound `CCOC(=O)CCNc1cc(N2CCc3ccccc3CC2)nc(-c2cccnc2)n1`, in assay [1], the activation is 7%. In addition, the Potency entry in assay [2] and in assay [3] was “inactive” each time.
On to `C[C@@H]1C(=O)OC[C@H]2C(C(=O)O)=C[C@@H]3CC(C)(C)C[C@]312`, for which the activation in assay [1] was -6.87%. In addition, the Potency entry in assay [2] and in assay [3] was “inactive” throughout.
